Experiment [1] deals with T1, MEK5.
T1 construct: gene MAP2K5
The settings on record: concentration: 1 μM, replicates: in singlicate; n = 1.

Experiment [2] concerns T2, MEK6.
T2 construct: gene MAP2K6
The following applies: concentration: 1 μM, replicates: in singlicate; n = 1.

Experiment [3] relates to MELK. The settings on record: concentration: 1 μM, replicates: in singlicate; n = 1.
In experiment [4] the test system is MERTK. The following applies: concentration: 1 μM, replicates: in singlicate; n = 1.
The subject of experiment [5] is MET. The following applies: concentration: 1 μM, replicates: in singlicate; n = 1.
Experiment [6] concerns T3, MINK.
T3 construct: gene MINK1
The following applies: concentration: 1 μM, replicates: in singlicate; n = 1.

In experiment [7] the test system is MKK7. The settings on record: concentration: 1 μM, replicates: in singlicate; n = 1.
Experiment [8] deals with MKNK1. The following applies: concentration: 1 μM, replicates: in singlicate; n = 1.
The test system of experiment [9] is MKNK2. The following applies: concentration: 1 μM, replicates: in singlicate; n = 1.
The subject of experiment [10] is T4, MLCK.
T4 construct: gene MYLK3
The following applies: concentration: 1 μM, replicates: in singlicate; n = 1.

For experiment [11], the system named is T5, MLK1.
T5 construct: gene MAP3K9
The following applies: concentration: 1 μM, replicates: in singlicate; n = 1.

Experiment [12] has as its system MLK2. The settings on record: concentration: 1 μM, replicates: in singlicate; n = 1.
For experiment [13], the system named is MLK3. The following applies: concentration: 1 μM, replicates: in singlicate; n = 1.
In experiment [14] the test system is MRCKA. The settings on record: n = 1.
Experiment [15] concerns T6, MRCKB.
T6 construct: gene CDC42BPB
The following applies: concentration: 1 μM, replicates: in singlicate; n = 1.

Experiment [16] concerns MST1R. The following applies: concentration: 1 μM, replicates: in singlicate; n = 1.
For experiment [17], the system named is T7, MST1.
T7 construct: gene STK4
The following applies: concentration: 1 μM, replicates: in singlicate; n = 1.

Experiment [18] relates to T8, MST2.
T8 construct: gene STK3
The following applies: concentration: 1 μM, replicates: in singlicate; n = 1.

Experiment [19] concerns T9, MST3.
T9 construct: gene STK24
The settings on record: concentration: 1 μM, replicates: in singlicate; n = 1.

The subject of experiment [20] is MST4. The following applies: concentration: 1 μM, replicates: in singlicate; n = 1.
[21] abbreviates: concentration: 1 μM, replicates: in singlicate.

Where two headings read alike, the source gives them in different places.
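Further: KINOMEscan kinase panel screen.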

Take `CCn1c(-c2nonc2N)nc2c(C#CC(C)(C)O)ncc(OCCCCN)c21.O=C(O)C(F)(F)F.O=C(O)C(F)(F)F` [GSK507274]: the “%Inh” value is on record as 0% in experiment [1]; 0% in experiment [2]; 1% in experiment [3]; 30% in [4]; 0% in [5]; 0% in [6]. The “%Inh” value in [7] was 0%; in [8] it was 0%; in experiment [9], 11%; in [10], 13%; in [11], 0%; in experiment [12] it was 0%. In addition, the “%Inh” value turned out to be 0% in experiment [13]; 17% in [14] (1 µM); 5% in [15]; 33% in experiment [16]; 3% in experiment [17]; 0% in experiment [18]. In addition, the “%Inh” value in experiment [19] is 0%; in [20], 2%.

On to `COc1cc(Nc2nccc(-c3c(-c4cccc(NC(=O)c5c(F)cccc5F)c4)nn4ccccc34)n2)cc(OC)c1OC` [GSK323521], for which the “%Inh” value in [1] is 79%; in [2] it was 3%; in experiment [3], 3%; in [4] it was 59%; in experiment [5], 58%; in experiment [6] it was 8%. Besides, the “%Inh” value in experiment [7] is 32%; in experiment [8] it was 7%; in experiment [9], 22%; in experiment [10], 9%; in experiment [11], 28%; in [12], 56%. The “%Inh” value in experiment [13] is 17%; in experiment [14] (setting [21]) it was 0%; in experiment [15], 0%; in experiment [16], 6%; in experiment [17], 92.1%; in experiment [18] it was 39%. For the same compound, the “%Inh” value in experiment [19] and in experiment [20] was 33% throughout.

On to `O=C(Nc1cccc(-c2nn3ccccc3c2-c2ccnc(Nc3cccc(F)c3)n2)c1)c1c(F)ccc(F)c1Cl` [GSK357952], for which the “%Inh” value amounted to 88% in experiment [1]; 0% in experiment [2]; 0% in experiment [3]; 51% in [4]; 0% in experiment [5]; 0% in experiment [6]. For the same compound, the “%Inh” value turned out to be 0% in experiment [7]; 0% in experiment [8]; 29% in [9]; 0% in [10]; 0% in experiment [11]; 31% in [12]. Also, the “%Inh” value in experiment [13] is reported as 39%; in experiment [14] (setting [21]), 9%; in experiment [15], 1%; in [16], 50%; in experiment [17], 25%; in [18], 0%. The “%Inh” value in [19] is reported as 4%; in experiment [20], 0%.

In the case of `Fc1ccc(-c2ncn(C3CCNCC3)c2-c2ccnc(Oc3ccc(-c4ccccc4)cc3)n2)cc1` [SB-245391], the “%Inh” value is reported as 17% in experiment [1]; 29% in experiment [2]; 27% in [3]; 0% in experiment [4]; 50% in [5]; 30% in experiment [6]. The “%Inh” value is 11% in [7]; 0% in [8]; 10% in experiment [9]; 0% in [10]; 52% in [11]; 46% in experiment [12]. Moreover, the “%Inh” value turned out to be 0% in experiment [13]; 26% in experiment [14] (setting [21]); 59% in experiment [15]; 0% in experiment [16]; 27% in experiment [17]; 30% in experiment [18]. The entries for the “%Inh” value in [19] and in experiment [20] were 14% and 31%, respectively.

In the case of `O=C(O)C(F)(F)F.O=C(O)C(F)(F)F.O=c1[nH]ccc2nc(N[C@@H]3CCCNC3)nc(Nc3ccc(S(=O)(=O)N4CCOCC4)cc3)c12` [GSK2177277], the “%Inh” value is on record as 100% in experiment [1]; 86% in [2]; 100% in [3]; 100% in experiment [4]; 90.2% in experiment [5]; 98.1% in experiment [6]. Moreover, the “%Inh” value came out at 81% in experiment [7]; 7% in experiment [8]; 59% in experiment [9]; 90.8% in experiment [10]; 96.4% in [11]; 83% in [12]. Besides, the “%Inh” value in [13] is reported as 98.4%; in experiment [14] (setting [21]), 35%; in experiment [15], 80%; in experiment [16], 57%; in experiment [17], 99.3%; in [18] it was 41%. The “%Inh” value in experiment [19] came out at 97.5%; in experiment [20] it was 98.9%.

As to `Cc1cccc(NC(=O)Nc2ccc(Oc3ncnc4ccn(C)c34)cc2)c1`, the “%Inh” value was 25% in experiment [1]; 0% in experiment [2]; 0% in experiment [3]; 9% in [4]; 19% in experiment [5]; 3% in [6]. Besides, the “%Inh” value in [7] was 0%; in [8] it was 3%; in experiment [9] it was 88%; in [10], 0%; in [11], 2%; in [12], 0%. For the same compound, the “%Inh” value in [13] stood at 0%; in experiment [14] (setting [21]), 0%; in experiment [15] it was 0%; in experiment [16], 7%; in experiment [17] it was 14%; in experiment [18], 0%. The “%Inh” value in experiment [19] and in [20] was 0% throughout.

`COc1cc(Nc2nccc(N3CCC(NC(=O)Nc4cccc(C(C)=O)c4)C3)n2)cc(OC)c1OC` (stereo not drawn) [GSK1379753]: the “%Inh” value is reported as 99.6% in experiment [1]; 0% in experiment [2]; 0% in experiment [3]; 23% in experiment [4]; 12% in experiment [5]; 0% in experiment [6]. The “%Inh” value in [7] is 0%; in [8], 9%; in experiment [9], 62%; in [10] it was 0%; in [11], 48%; in [12] it was 0%. Also, the “%Inh” value in experiment [13] came out at 45%; in experiment [14] (setting [21]), 18%; in experiment [15] it was 0%; in experiment [16], 36%; in experiment [17], 89%; in experiment [18] it was 31%. The “%Inh” value was determined as 2% in [19] and 0% in experiment [20].

For `O=C(Nc1n[nH]c2cc(-c3ccoc3)ccc12)C1CC1` [SB-738481], the “%Inh” value was determined as 45% in experiment [1]; 0% in [2]; 0% in experiment [3]; 0% in experiment [4]; 0% in [5]; 44% in [6]. Also, the “%Inh” value in [7] came to 0%; in [8], 0%; in experiment [9], 15%; in experiment [10], 34%; in [11] it was 0%; in [12], 0%. The “%Inh” value in [13] stood at 6%; in experiment [14] (setting [21]), 1%; in experiment [15] it was 0%; in experiment [16] it was 0%; in experiment [17] it was 0%; in [18] it was 25%. Moreover, the “%Inh” value in [19] and in [20] was 0% throughout.

Regarding `COC(=O)Nc1nc2cc(Oc3ccc(NC(=O)Nc4cc(C(F)(F)F)ccc4F)cn3)ccc2[nH]1.Cl.Cl` [GW681170], the “%Inh” value turned out to be 51% in experiment [1]; 0% in experiment [2]; 6% in experiment [3]; 95.7% in experiment [4]; 73% in [5]; 18% in experiment [6]. Further, the “%Inh” value was 0% in [7]; 36% in experiment [8]; 88% in [9]; 0% in experiment [10]; 12% in [11]; 0% in experiment [12]. The “%Inh” value amounted to 10% in experiment [13]; 16% in experiment [14] (setting [21]); 0% in experiment [15]; 17% in experiment [16]; 0% in experiment [17]; 0% in experiment [18]. The “%Inh” value in [19] and in experiment [20] was 0% throughout.

These data come from paper PMC5540273 (PLoS ONE, 2017).
